# Data as given in PubChem BioAssay (NCI).
# The panel holds about 83,000 compounds, 20% with a hit somewhere; the sample as a whole holds those more often.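 The test compound was applied at a single concentration to cells in 96-well plates for 48 hours, and percent growth was recorded.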 The source made the active and inactive calls. How the source made its calls: active means growth percent below 10; inactive means the rest.
# Tests used:
# Assay in all cases: NCI-60 one-dose screen, 48 h (100 = growth as untreated, 0 = no growth, -100 = all killed)
# Conditions in all cases: 10 µM unless noted
# NCI-H23 lung = system: NCI-H23 lung
# NCI-H226 lung = system: NCI-H226 lung
# NCI-H322M lung = system: NCI-H322M lung
# HOP-62 NSCLC = system: HOP-62 NSCLC
# NCI-H460 lung = system: NCI-H460 lung
# HOP-92 NSCLC = system: HOP-92 NSCLC
# NCI-H522 lung = system: NCI-H522 lung
# 786-0 renal = system: 786-0 renal
# COLO 205 colon = system: COLO 205 colon
# DU-145 prostate = system: DU-145 prostate
# K-562 leukemia = system: K-562 leukemia
# MALME-3M melanoma = system: MALME-3M melanoma
# MDA-MB-231 breast = system: MDA-MB-231 breast
# RXF 393 renal = system: RXF 393 renal
# SF-268 CNS = system: SF-268 CNS
# SF-295 CNS = system: SF-295 CNS
# SF-539 CNS = system: SF-539 CNS
# UACC-257 melanoma = system: UACC-257 melanoma
# M14 melanoma = system: M14 melanoma
# A549/ATCC NSCLC = system: A549/ATCC NSCLC
Compound,growth (NCI-H23 lung),growth (NCI-H226 lung),growth (NCI-H322M lung),growth (HOP-62 NSCLC),growth (NCI-H460 lung),growth (HOP-92 NSCLC),growth (NCI-H522 lung),growth (786-0 renal),growth (COLO 205 colon),growth (DU-145 prostate),growth (K-562 leukemia),growth (MALME-3M melanoma),growth (MDA-MB-231 breast),growth (RXF 393 renal),growth (SF-268 CNS),growth (SF-295 CNS),growth (SF-539 CNS),growth (UACC-257 melanoma),growth (M14 melanoma),growth (A549/ATCC NSCLC)
O=C1CCC(N2C(=O)c3cccc(NCCCCCC(=O)N4CCN(c5ccc6nc7c(nc6c5C(F)(F)F)C(=O)c5ncccc5C7=O)CC4)c3C2=O)C(=O)N1 (configuration not stated),-49% (active),-51.3% (active),-73.8% (active),-74.2% (active),-48.3% (active),-40.2% (active),-62% (active),-56.5% (active),-75.9% (active),-88.3% (active),-0.95% (active),-99.3% (active),-46.2% (active),-72.1% (active),-29.5% (active),-84.1% (active),-95.4% (active),-98.3% (active),-87.2% (active),–
CCOc1ccccc1[C@H]1C(C(=O)c2ccc(Cl)cc2)C2(N[C@@H]1c1ccccc1)C(=O)Nc1ccc(Cl)cc12 (some centres not stated),21.5% (inactive),20.3% (inactive),48.7% (inactive),42.6% (inactive),17.3% (inactive),2.97% (active),34.1% (inactive),35% (inactive),15.3% (inactive),45.2% (inactive),6.17% (active),45.7% (inactive),28.8% (inactive),2.56% (active),46.6% (inactive),11.1% (inactive),37.2% (inactive),69.5% (inactive),22.5% (inactive),40.5% (inactive)
COc1ccc(-c2nnc3c(/C=C/c4ccc(Br)cc4)nc4ccccc4n23)cc1,29.9% (inactive),96.7% (inactive),96.5% (inactive),104% (inactive),67.6% (inactive),35.6% (inactive),-79.9% (active),-41.8% (active),-53% (active),53.6% (inactive),10.6% (inactive),-39.4% (active),81.9% (inactive),-2.19% (active),87.4% (inactive),87.4% (inactive),23.8% (inactive),70.9% (inactive),-19.8% (active),–
CC1=C(C)C(=O)C(NCCN2CCOCC2)=C(Br)C1=O,-0.608% (active),67.1% (inactive),91.5% (inactive),87.2% (inactive),98% (inactive),38.7% (inactive),–,100% (inactive),130% (inactive),-76.9% (active),0.994% (active),-69% (active),-6.27% (active),122% (inactive),63.7% (inactive),103% (inactive),32.1% (inactive),-13.3% (active),37.3% (inactive),87.6% (inactive)
O=C(Nc1ccc(Br)cc1)Nc1ccc(-c2ccc3c(c2)NC(=O)/C3=C\c2ccc[nH]2)cc1,30.7% (inactive),66.2% (inactive),46.1% (inactive),53.1% (inactive),8.75% (active),92.1% (inactive),–,61% (inactive),57.2% (inactive),27.9% (inactive),18.6% (inactive),61.6% (inactive),66.3% (inactive),25.3% (inactive),40.3% (inactive),22.9% (inactive),26.5% (inactive),75.4% (inactive),32.3% (inactive),–
CCOC(=O)c1ccc(NC(=S)NC(=O)c2cccc(NC(=O)c3ccc(C)cc3)c2)cc1,66.8% (inactive),32.2% (inactive),74.7% (inactive),40.4% (inactive),75.9% (inactive),36.4% (inactive),–,81.2% (inactive),77.9% (inactive),105% (inactive),76.3% (inactive),71.9% (inactive),39.1% (inactive),66.9% (inactive),102% (inactive),90.9% (inactive),44.9% (inactive),78.6% (inactive),80.7% (inactive),48.2% (inactive)
CCOc1ccccc1NC(=O)N/C(N)=N/c1nc2ccccc2s1,12.6% (inactive),33.9% (inactive),35.9% (inactive),33.6% (inactive),6.47% (active),-13.4% (active),–,12.9% (inactive),-78.1% (active),-4% (active),10.1% (inactive),42% (inactive),0.962% (active),48.7% (inactive),27.3% (inactive),3.78% (active),-27.7% (active),52.2% (inactive),13.4% (inactive),13.6% (inactive)
CCCSc1nnc(-c2c(C)nc3sccn23)o1,90.5% (inactive),66.6% (inactive),73.9% (inactive),112% (inactive),97.9% (inactive),73.8% (inactive),–,92.8% (inactive),118% (inactive),96.7% (inactive),88.4% (inactive),104% (inactive),74.6% (inactive),82.9% (inactive),89.1% (inactive),87.1% (inactive),90.9% (inactive),93.6% (inactive),99.6% (inactive),–
O=C1CC(c2ccc(I)cc2)OC2C=Cc3ccccc3C12 (configuration not stated),98.2% (inactive),90.7% (inactive),103% (inactive),98.7% (inactive),108% (inactive),101% (inactive),–,99.2% (inactive),118% (inactive),106% (inactive),102% (inactive),94.3% (inactive),97.6% (inactive),107% (inactive),114% (inactive),99.9% (inactive),106% (inactive),113% (inactive),108% (inactive),102% (inactive)
Nc1cc(-c2c[nH]c3ccc(Br)cc23)nc2cc(-c3c[nH]c4ccccc34)nn12,-68.9% (active),3.69% (active),-18.8% (active),-61.9% (active),-53.1% (active),-50.8% (active),–,-68.2% (active),-87% (active),-47.5% (active),6.16% (active),-88.1% (active),-83.3% (active),-76.7% (active),-44.5% (active),-87.6% (active),-93.5% (active),-86.9% (active),-69.4% (active),-47.2% (active)
COc1ccc(N=Nc2c(N)nn3c(N)c(C#N)c(-c4ccc(C)cc4)nc23)cc1,62.9% (inactive),54.7% (inactive),78.7% (inactive),63.6% (inactive),26.6% (inactive),19.4% (inactive),–,80.9% (inactive),85.6% (inactive),42.2% (inactive),36.1% (inactive),93.7% (inactive),42.4% (inactive),65.1% (inactive),67.5% (inactive),58.1% (inactive),52.4% (inactive),92.7% (inactive),61.6% (inactive),43.3% (inactive)
COc1ccc2c(c1)C(=O)N(C)C2C1c2c(cc3c(c2OC)OCO3)CCN1C (configuration not stated),64.9% (inactive),65.1% (inactive),75.9% (inactive),54.5% (inactive),20.7% (inactive),78.7% (inactive),–,65.9% (inactive),33.1% (inactive),73.2% (inactive),16.6% (inactive),33.8% (inactive),66.7% (inactive),19.8% (inactive),66% (inactive),26.7% (inactive),45.5% (inactive),71% (inactive),36.6% (inactive),57.9% (inactive)
COc1cc(C2CC(c3cc(OC)c(OC)c(OC)c3)=Nc3c(N)nc(N)nc3N2)ccc1Oc1nc(Nc2ccc(F)cc2)nc(N(C)C)n1 (configuration not stated),89.8% (inactive),–,94.4% (inactive),99.9% (inactive),42.8% (inactive),38.1% (inactive),56.8% (inactive),36.6% (inactive),73.9% (inactive),70.7% (inactive),15.1% (inactive),78.6% (inactive),24.6% (inactive),26.5% (inactive),63.5% (inactive),61.3% (inactive),62% (inactive),58.9% (inactive),–,52.9% (inactive)
Cc1cc(C)c2[nH]c(=O)c(C(c3nnnn3Cc3ccc4c(c3)OCO4)N3CCN(C)CC3)cc2c1 (configuration not stated),105% (inactive),102% (inactive),107% (inactive),111% (inactive),112% (inactive),99.9% (inactive),–,97.9% (inactive),114% (inactive),103% (inactive),107% (inactive),110% (inactive),112% (inactive),114% (inactive),101% (inactive),104% (inactive),104% (inactive),110% (inactive),111% (inactive),105% (inactive)
S=C(Nc1ccccc1)Nc1ccc(OCc2nc3ccc(Cl)cc3[nH]2)cc1,88% (inactive),97.5% (inactive),89.5% (inactive),90.4% (inactive),88.2% (inactive),115% (inactive),–,94.5% (inactive),114% (inactive),96.4% (inactive),30.9% (inactive),92.4% (inactive),80% (inactive),85.1% (inactive),92.1% (inactive),93.7% (inactive),88.8% (inactive),105% (inactive),85% (inactive),88.2% (inactive)
Cc1ccc(C(C)C)cc1Oc1cccc(-c2c(-c3ccc(C(F)(F)F)cc3)ncn2C2CCNCC2)n1,-89% (active),-78.4% (active),-98.4% (active),-82.7% (active),-84.3% (active),-85.8% (active),–,-90.8% (active),-87.5% (active),-83.5% (active),-60.7% (active),-86.6% (active),-95.7% (active),-90.3% (active),-56.6% (active),-94.2% (active),-98.2% (active),-88.4% (active),-97.2% (active),-86.8% (active)
